PrP UTR inh = inhibition of PrP 5' UTR reporter expression; 340,000 compounds, 0.35% hits; AID 488862; cell-based PrP 5' UTR mRNA reporter, plate reader; inhibition, % (test concentration not listed); in the data active = inhibition above about 52%; note: 0 = median of the neutral control wells
BJeLR lethal = kills HRASV12-expressing BJeLR cells; BJeLR (HRASV12) viability, CellTiter-Glo ATP luminescence, 48 h; inhibition, % (no concentration beside the values); 300,000 compounds, 0.17% hits; AID 1554; in the data active = inhibition above about 50%
Mtb hypoxia inh = reduces hypoxia-regulated biosensor signal in M. tuberculosis. M. tuberculosis hypoxia-regulated fluorescent reporter, fluorescence. AID 1159583. fluorescence inhibition, % (concentration not given with the values). 300,000 compounds, 0.1% hits; in the data active = fluorescence inhibition mostly above about 23%, no sharp cut-off; inactive = mostly below about 17%
PrPC TRFRET = reduces human prion protein on the cell surface; AID 720596; inhibition, % at 13.8 µM; cell surface PrPC, TR-FRET read-out; 370,000 compounds, 0.43% hits; P04156; in the data active = inhibition above about 24%; note: 0% = median of the test wells and 100% = reference compound wells
RecA intein inh = Mtb RecA intein splicing inhibition | inhibition, % (test concentration not listed) | cell-free RecA intein splicing, fluorescence | 290,000 compounds, 0.75% hits | P9WHJ3 | AID 2221; in the data active = inhibition above about 30%;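 note: 0% = vehicle wells and 100% = reference inhibitor control wells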
Target sequence (P9WHJ3 whole entry, looked up): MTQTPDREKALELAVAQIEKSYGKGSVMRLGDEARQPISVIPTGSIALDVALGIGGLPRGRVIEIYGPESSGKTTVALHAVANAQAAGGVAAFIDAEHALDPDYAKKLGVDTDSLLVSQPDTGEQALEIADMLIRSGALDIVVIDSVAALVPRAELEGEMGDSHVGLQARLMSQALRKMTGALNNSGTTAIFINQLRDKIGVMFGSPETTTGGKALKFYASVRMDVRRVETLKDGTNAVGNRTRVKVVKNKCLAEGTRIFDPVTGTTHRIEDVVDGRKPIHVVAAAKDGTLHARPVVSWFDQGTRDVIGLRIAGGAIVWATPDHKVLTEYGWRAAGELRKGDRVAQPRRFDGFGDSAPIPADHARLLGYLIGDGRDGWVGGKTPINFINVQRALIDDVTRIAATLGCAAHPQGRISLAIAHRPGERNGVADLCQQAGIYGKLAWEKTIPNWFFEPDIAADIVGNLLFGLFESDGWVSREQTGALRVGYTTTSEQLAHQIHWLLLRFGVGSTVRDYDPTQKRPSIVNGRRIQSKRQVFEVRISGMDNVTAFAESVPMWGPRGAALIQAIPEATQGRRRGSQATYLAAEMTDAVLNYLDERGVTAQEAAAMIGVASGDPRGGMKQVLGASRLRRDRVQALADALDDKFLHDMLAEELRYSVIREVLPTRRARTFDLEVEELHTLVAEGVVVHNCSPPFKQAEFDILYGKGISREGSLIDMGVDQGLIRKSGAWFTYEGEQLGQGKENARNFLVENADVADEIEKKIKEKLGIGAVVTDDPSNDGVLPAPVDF
3CLpro inhibitor = SARS-CoV 3CLpro protease inhibition. P0C6X7. recombinant SARS-CoV 3CLpro, quenched FRET peptide cleavage. inhibition, % at 6 µM. 290,000 compounds, 0.14% hits. AID 1706; in the data active = inhibition above about 12%
Numbers without * were called inactive. Compounds with a hit are over-represented: about 1.4% of the library has one in this group of screens.

Results for O=C(CNc1ccc(F)cc1)NN=C1CCc2ccccc21 ?
Mtb hypoxia inh: 1

How did Cn1cnc([N+](=O)[O-])c1Sc1nnc(-c2cccnc2)n1C do in these assays?
PrP UTR inh: -26; BJeLR lethal: -5; Mtb hypoxia inh: 9; PrPC TRFRET: -1; RecA intein inh: 39*; 3CLpro inhibitor: 2

Results for COc1ccc(C)c2sc(N(CCCN(C)C)C(=O)c3ccc(S(=O)(=O)N4CCc5ccccc5C4)cc3)nc12 ?
PrP UTR inh: -19; BJeLR lethal: 81*; Mtb hypoxia inh: 13; PrPC TRFRET: -21; RecA intein inh: 5

How did Cc1ccn2c(C(=O)NN=Cc3ccccc3[N+](=O)[O-])c(C)nc2c1 do in these assays?
Mtb hypoxia inh: 8

Results for COC(=O)[C@@]12CCCCN1C(c1ccc(-c3cc(C(C)=O)cs3)c(OC)c1)C1C(=O)N(C)C(=O)C12 (stereo not given in full) ?
Mtb hypoxia inh: -2

How did COc1cc(C2NC(=O)C(C#N)=C(Nc3cccc(C)c3)S2)ccc1O (stereo not given) do in these assays?
PrP UTR inh: -22; BJeLR lethal: -1; Mtb hypoxia inh: 2; PrPC TRFRET: 1; RecA intein inh: 87*; 3CLpro inhibitor: 1

What do the screens show for `CC=CC=CC(=O)Nc1cccc(C2=NOC3(C2)CC(C(N)=O)N(C(=O)c2cc([N+](=O)[O-])cc([N+](=O)[O-])c2)C3)c1` (stereo not given)?
Mtb hypoxia inh: 57*

What do the screens show for `COc1cc(/C=C/C(=O)c2ccc([N+](=O)[O-])o2)ccc1O`?
PrP UTR inh: -17; BJeLR lethal: 92*; PrPC TRFRET: -3; RecA intein inh: -18

How did Oc1ccc(/C(Cc2ccc3ccccc3n2)=N\Nc2ccccc2)c(O)c1 do in these assays?
PrP UTR inh: -43; BJeLR lethal: 3; PrPC TRFRET: 19; RecA intein inh: 47*; 3CLpro inhibitor: 4

How did CCOc1ccc(CCN2C(=O)C(=O)N(C(CCCN(C)Cc3ccccc3)CNCc3ccccc3)CC2C(C)C)cc1 (stereo not given) do in these assays?
Mtb hypoxia inh: 15

Results for CC1C=C(C(=O)N2CCN(Cc3ccc4c(c3)OCO4)CC2)OC(OCc2ccc(CO)cc2)C1 (stereo not given) ?
Mtb hypoxia inh: 21

How did CC(c1ccc(O)cc1)(c1ccc(O)cc1)c1ccc(CCBr)cc1 do in these assays?
PrP UTR inh: -18; BJeLR lethal: -5; PrPC TRFRET: -2; RecA intein inh: 31*; 3CLpro inhibitor: -1

How did O=C(NC(Nc1ncc(S(=O)(=O)c2ccc([N+](=O)[O-])cc2)s1)(C(F)(F)F)C(F)(F)F)c1ccc(Cl)cc1 do in these assays?
PrP UTR inh: -12; BJeLR lethal: 70*; PrPC TRFRET: -22; RecA intein inh: 6; 3CLpro inhibitor: -5

What do the screens show for `Cc1cc(F)ccc1S(=O)(=O)N(C(=O)c1ccncc1)c1ccc(OC(=O)c2ccncc2)cc1`?
PrP UTR inh: -16; BJeLR lethal: -8; Mtb hypoxia inh: 20; PrPC TRFRET: 6; RecA intein inh: 31*; 3CLpro inhibitor: 3

What do the screens show for `CC(/C=C1\SC(=S)N(NC(=O)c2cccc(O)c2)C1=O)=C\c1ccccc1`?
PrP UTR inh: -26; BJeLR lethal: 5; Mtb hypoxia inh: 6; PrPC TRFRET: -2; RecA intein inh: 31*; 3CLpro inhibitor: 3

What do the screens show for `O=C(/C=C(\c1ccccc1)n1cncn1)c1ccccc1`?
PrP UTR inh: -21; BJeLR lethal: -10; Mtb hypoxia inh: -10; PrPC TRFRET: -4; RecA intein inh: 5; 3CLpro inhibitor: 4

Results for O=C1c2ccccc2C(=O)c2c1cccc2N1CCCC1 ?
PrP UTR inh: -4; BJeLR lethal: -2; Mtb hypoxia inh: 7; PrPC TRFRET: -57; RecA intein inh: 16; 3CLpro inhibitor: -1

How did N#CC(c1cccc(Cl)c1)c1ccc2c(C(F)(F)F)cc(C(F)(F)F)nc2n1 (stereo not given) do in these assays?
PrP UTR inh: 0; BJeLR lethal: 76*; PrPC TRFRET: -3; RecA intein inh: 9; 3CLpro inhibitor: 1

How did Cc1cc(Br)cc2c1NC(=O)C2(c1c(C)n(C)n(-c2ccccc2)c1=O)c1c(C)n(C)n(-c2ccccc2)c1=O do in these assays?
PrP UTR inh: -22; BJeLR lethal: 1; Mtb hypoxia inh: 9; PrPC TRFRET: 10; RecA intein inh: 3; 3CLpro inhibitor: -2

What do the screens show for `CCOC(=O)c1nn(-c2ccc(OC)cc2)c(=O)c2c(N)scc12`?
PrP UTR inh: -35; BJeLR lethal: 0; Mtb hypoxia inh: 18; PrPC TRFRET: -30; RecA intein inh: 47*; 3CLpro inhibitor: 3

What do the screens show for `COc1ccc(S(=O)(=O)NCc2cccnc2)cc1C`?
PrP UTR inh: -18; BJeLR lethal: 15; Mtb hypoxia inh: 21; PrPC TRFRET: 9; RecA intein inh: -2; 3CLpro inhibitor: 3

What do the screens show for `O=C(NN(c1ccccc1)c1ccccc1)c1ccc([N+](=O)[O-])o1`?
PrP UTR inh: -64; BJeLR lethal: 1; Mtb hypoxia inh: 3; PrPC TRFRET: -5; RecA intein inh: 2; 3CLpro inhibitor: -1

What do the screens show for `O=[N+]([O-])c1ccc(NN=Cc2cc(Br)ccc2O)nc1`?
PrP UTR inh: 5; Mtb hypoxia inh: 37*; PrPC TRFRET: -5

What do the screens show for `CCCCn1c(N)c(C(=O)NCc2cccs2)c2nc3ccccc3nc21`?
PrP UTR inh: -15; BJeLR lethal: -6; Mtb hypoxia inh: 1; PrPC TRFRET: -2; RecA intein inh: 75*; 3CLpro inhibitor: -3

What do the screens show for `CCCS(=O)(=O)c1nnnn1-c1cccc(OC)c1`?
PrP UTR inh: 10; BJeLR lethal: 3; Mtb hypoxia inh: 17; RecA intein inh: 91*; 3CLpro inhibitor: -2

What do the screens show for `C=CCNc1nc(C(=O)OCC(=O)NCc2cccc(Cl)c2)cs1`?
PrP UTR inh: -12; Mtb hypoxia inh: 34*; PrPC TRFRET: -3

How did Cc1nc2ccc(Br)cc2c2c1CC(CBr)O2 (stereo not given) do in these assays?
PrP UTR inh: 4; BJeLR lethal: -13; Mtb hypoxia inh: 20; PrPC TRFRET: 23; RecA intein inh: 3; 3CLpro inhibitor: 4

Results for O=[N+]([O-])c1cc(-c2nnc(Nc3ccc(O)cc3)c3ccccc23)ccc1N1CCOCC1 ?
PrP UTR inh: 12; BJeLR lethal: -1; PrPC TRFRET: -4; RecA intein inh: 32*; 3CLpro inhibitor: 1

How did C[C@]12CCC(O)CC1CCC1C2CC[C@]2(C)C(C3=CC(=O)OC3)C(O)C[C@]12O (stereo not given in full) do in these assays?
Mtb hypoxia inh: 16

What do the screens show for `CCCC(=C1c2ccccc2C(=O)N1c1ccccc1)c1cnc(OC)nc1`?
Mtb hypoxia inh: -2

How did CCCCC1=CC2=C(c3ccco3)C(=O)C(C)(OC(=O)c3ccc(OC)cc3)C(=O)C2=CN1CCOC (stereo not given) do in these assays?
PrP UTR inh: -10; BJeLR lethal: -13; Mtb hypoxia inh: 14; PrPC TRFRET: -1; RecA intein inh: -2

Screening data: PubChem BioAssay, several laboratories
